PubChem BioAssay (EPA / NIEHS)
Records with an inconclusive call do not appear. Active and inactive are the calls of the source. The calls were made as follows, unless noted: active = hit-call score of the fitted dose curve at least 0.9, where 1 is the maximum; inactive = score below 0.9.

What was measured:
[1] = biological target: human Vitamin D Receptor (VDR), VDR (gene 7421) (UniProt P11473); assay: ATG_VDR_TRANS: Attagene TRANS-FACTORIAL HepG2 Assay for human Vitamin D Receptor (VDR) (AID 2283022; active = hit-call score of the fitted dose curve at least 0.9, where 1 is the maximum)
Chain of human Vitamin D Receptor (VDR), VDR (gene 7421) (P11473 whole entry, looked up, the tested form may be a part): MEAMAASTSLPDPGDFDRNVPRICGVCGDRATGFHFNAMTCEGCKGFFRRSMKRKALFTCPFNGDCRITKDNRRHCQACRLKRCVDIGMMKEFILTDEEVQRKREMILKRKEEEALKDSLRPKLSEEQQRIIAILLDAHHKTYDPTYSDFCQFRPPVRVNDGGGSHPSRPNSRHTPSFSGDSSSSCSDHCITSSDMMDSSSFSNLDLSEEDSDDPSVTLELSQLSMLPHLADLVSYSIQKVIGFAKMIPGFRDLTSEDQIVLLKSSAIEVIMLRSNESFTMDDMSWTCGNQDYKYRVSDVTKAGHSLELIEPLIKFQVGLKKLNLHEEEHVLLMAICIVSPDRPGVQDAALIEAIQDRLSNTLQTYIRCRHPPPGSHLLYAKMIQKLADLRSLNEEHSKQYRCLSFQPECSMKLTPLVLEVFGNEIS
Method in brief: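 RT-PCR/capillary electrophoresis read-out of reporter mRNA induction in transiently transfected HepG2; 24 h dosing; chimeric NR-Gal4 (TRANS format); gain-of-signal fit against DMSO baseline.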

[2] = read-out: Interleukin-8 (IL8), CXCL8 (gene 3576); assay: BSK_3C_IL8: BioMAP Diversity Plus: 3C Assay for Interleukin-8 (IL8) Biomarker Activity (AID 2283020); details: primary human endothelial cells (HUVEC); actives raise or lower the signal
Method in brief: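 Using DMSO-treated wells as the baseline, bidirectional curve fitting was applied to ELISA-measured IL-8 from human umbilical vein endothelial cultures sampled 24 h after compound addition.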

[3] = read-out: Monokine induced gamma interferon (MIG), CXCL9 (gene 4283); assay: BSK_3C_MIG: BioMAP Diversity Plus: 3C Assay for Monokine induced gamma interferon (MIG) Biomarker Activity (AID 2283021); details: primary human endothelial cells (HUVEC); actives raise or lower the signal;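 as to AC50: MIG protein level measured by immunoassay in the treated endothelial cultures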
Method in brief: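 ELISA-measured MIG in dosed HUVEC 3C cultures at 24 h, analysed by bidirectional fitting with DMSO defining baseline activity.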

[4] = BSK_3C_SRB: Viability Assessment in the BioMAP Diversity Plus: 3C Assay (AID 2283023); details: primary human endothelial cells (HUVEC);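 also: cells read 24 h after compound dosing; fitted both ways against DMSO so a hit may be signal rise or drop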
Method in brief: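 HUVEC, 24 h post-dose; 10% TCA fix, 0.1% SRB stain, A560 nm. Bidirectional curve fit vs DMSO negative control.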

[5] = read-out: Matrix Metallopeptidase 1 (MMP1), MMP1 (gene 4312); assay: BSK_BE3C_MMP1: BioMAP Diversity Plus: BE3C Assay for Matrix Metallopeptidase 1 (MMP1) Biomarker Activity (AID 2283024); details: primary human bronchial epithelial cells; actives raise or lower the signal
Method in brief: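 In this multiplexed primary-cell system, human bronchial epithelium received chemicals for 24 h before an ELISA for MMP1. Values reflect bidirectional fits normalised to the DMSO baseline.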

[6] = BSK_3C_Vis: BioMAP Diversity Plus: 3C Assay for Morphology Visualization (AID 2283025); details: primary human endothelial cells (HUVEC);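 also: fitted both ways so gain or loss versus DMSO counts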;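 as to AC50: light microscopy image of cell morphology used as background control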
Method in brief: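 Light-microscopy morphology readout, 24 h exposure, human primary umbilical vein endothelium; analysed relative to DMSO with bidirectional fitting.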

[7] = read-out: Pselectin, SELP (gene 6403); assay: BSK_4H_Pselectin: BioMAP Diversity Plus: 4H Assay for Pselectin Biomarker Activity (AID 2283026); details: primary human endothelial cells (HUVEC); actives raise or lower the signal
Method in brief: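 Bidirectional fits against DMSO gave the endpoint. Cells: primary human umbilical vein endothelium, chemical-treated for 24 h before ELISA detection of P-selectin.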

[8] = BSK_4H_SRB: Viability Assessment in the BioMAP Diversity Plus: 4H Assay (AID 2283027); details: primary human endothelial cells (HUVEC);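 also: cells exposed to compound for 24 h before staining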;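 as to AC50: curves fitted both ways versus DMSO so AC50 may be loss or gain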
Method in brief: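 HUVEC, 24 h post-dose; 10% TCA fix, 0.1% SRB stain, A560 nm. Total protein = overt cytotoxicity, parallel to biomarker read. Bidirectional fit vs DMSO baseline.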

[9] = BSK_BE3C_SRB: Viability Assessment in the BioMAP Diversity Plus: BE3C Assay (AID 2283028); details: primary human bronchial epithelial cells;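 as to AC50: fitted both ways so AC50 may mark signal gain or loss versus DMSO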
Method in brief: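 Primary human bronchial epithelium; chemical dosing, 24 h; 10% TCA fix, 0.1% SRB stain, A560; bidirectional fit vs DMSO baseline.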

[10] = read-out: Thrombomodulin, THBD (gene 7056); assay: BSK_3C_Thrombomodulin: BioMAP Diversity Plus: 3C Assay for Thrombomodulin Biomarker Activity (AID 2283029); details: primary human endothelial cells (HUVEC); actives raise or lower the signal
Method in brief: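 In a multiplexed primary-cell system, human umbilical vein endothelium received chemical and was assayed 24 h later for thrombomodulin by ELISA. Parallel cultures were SRB-stained (0.1% SRB after 10% TCA fixation, read at 560 nm) to flag cytotoxicity.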

[11] = read-out: Urokinase-type plasminogen activator receptor (uPAR), PLAUR (gene 5329); assay: BSK_4H_uPAR: BioMAP Diversity Plus: 4H Assay for Urokinase-type plasminogen activator receptor (uPAR) Biomarker Activity (AID 2283030); details: primary human endothelial cells (HUVEC); actives raise or lower the signal
Method in brief: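 HUVEC, 24 h post-dose; uPAR by ELISA; bidirectional fit vs DMSO baseline.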

[12] = read-out: Vascular endothelial growth factor receptor 2 (Homo sapiens) (UniProt P35968); assay: BSK_4H_VEGFRII: BioMAP Diversity Plus: 4H Assay for Vascular endothelial growth factor receptor 2 (VEGFR2) Biomarker Activity (AID 2283031); details: primary human endothelial cells (HUVEC); actives raise or lower the signal;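 as to AC50: cell-surface VEGFR2 protein level quantified by ELISA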
Method in brief: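 HUVEC (human primary), 4H system; 24 h post-dose; VEGFRII by ELISA; bidirectional curve fit vs DMSO baseline; gain or loss of signal scored.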

[13] = read-out: Human Leukocyte Antigen - DR isotype (HLADR), HLA-DRA (gene 3122); assay: BSK_BE3C_HLADR: BioMAP Diversity Plus: BE3C Assay for Human Leukocyte Antigen - DR isotype (HLADR) Biomarker Activity (AID 2283032); details: primary human bronchial epithelial cells; actives raise or lower the signal
Method in brief: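 BioMAP BE3C format: human bronchial epithelium, 24 h compound treatment, ELISA detection of HLA-DR, with bidirectional analysis relative to DMSO.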

[14] = read-out: Vascular cell adhesion molecule 1 (VCAM1), VCAM1 (gene 7412); assay: BSK_4H_VCAM1: BioMAP Diversity Plus: 4H Assay for Vascular cell adhesion molecule 1 (VCAM1) Biomarker Activity (AID 2283033); details: primary human endothelial cells (HUVEC); actives raise or lower the signal
Method in brief: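 In this human endothelial (HUVEC) system, biomarker ELISA was run 24 h after compound addition, and total protein in parallel wells was assessed by SRB at 560 nm; DMSO served as negative control.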

[15] = read-out: Interferon-gamma inducible Protein 10 (IP10), CXCL10 (gene 3627); assay: BSK_BE3C_IP10: BioMAP Diversity Plus: BE3C Assay for Interferon-gamma inducible Protein 10 (IP10) Biomarker Activity (AID 2283034); details: primary human bronchial epithelial cells; actives raise or lower the signal
Method in brief: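 BE3C cells (human bronchial epithelial, primary); 24 h exposure; ELISA for IP-10; DMSO-referenced bidirectional fit.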

[16] = read-out: Transforming growth factor beta 1 (TGFb1), TGFB1 (gene 7040); assay: BSK_BE3C_TGFb1: BioMAP Diversity Plus: BE3C Assay for Transforming growth factor beta 1 (TGFb1) Biomarker Activity (AID 2283036); details: primary human bronchial epithelial cells; actives raise or lower the signal
Method in brief: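 TGF-b1 measured via ELISA, 24 h after chemical dosing of human bronchial epithelial cells (BE3C). Overt cytotoxicity assessed in parallel by SRB (0.1%, TCA-fixed, 560 nm); analysis bidirectional relative to DMSO.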

[17] = read-out: Plasminogen activator inhibitor-1 (PAI1), SERPINE1 (gene 5054); assay: BSK_BE3C_PAI1: BioMAP Diversity Plus: BE3C Assay for Plasminogen activator inhibitor-1 (PAI1) Biomarker Activity (AID 2283037); details: primary human bronchial epithelial cells; actives raise or lower the signal
Method in brief: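 In this multiplexed primary-cell system, bronchial epithelial cells receive test chemical and are sampled at 24 h. PAI-1 is read by ELISA, with DMSO serving as negative control for bidirectional fitting.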

[18] = read-out: urokinase plasminogen activator (uPA), PLAU (gene 5328); assay: BSK_BE3C_uPA: BioMAP Diversity Plus: BE3C Assay for urokinase plasminogen activator (uPA) Biomarker Activity (AID 2283038); details: primary human bronchial epithelial cells; actives raise or lower the signal
Method in brief: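 ELISA read-out of uPA in human lung primary bronchial epithelial cultures, 24 h post-dosing. Gain or loss of signal fitted bidirectionally relative to DMSO baseline; cytotoxicity checked in parallel cultures via SRB total protein stain.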

[19] = read-out: Urokinase-type plasminogen activator receptor (uPAR), PLAUR (gene 5329); assay: BSK_BE3C_uPAR: BioMAP Diversity Plus: BE3C Assay for Urokinase-type plasminogen activator receptor (uPAR) Biomarker Activity (AID 2283039); details: primary human bronchial epithelial cells; actives raise or lower the signal
Method in brief: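 Chemically treated human bronchial epithelial cells (lung primary) are assayed for uPAR by ELISA after 24 h, with data fitted in both directions using DMSO as negative control.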

[20] = read-out: Monokine induced gamma interferon (MIG), CXCL9 (gene 4283); assay: BSK_BE3C_MIG: BioMAP Diversity Plus: BE3C Assay for Monokine induced gamma interferon (MIG) Biomarker Activity (AID 2283035); details: primary human bronchial epithelial cells; actives raise or lower the signal;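 also: MIG protein measured by ELISA in BE3C cultures after 24 h of dosing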
Method in brief: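 Dose cells (human primary bronchial epithelial), incubate 24 h, quantify MIG by ELISA, then fit concentration–response in both directions relative to DMSO control.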

Measured: AC50

CCN(CC)C1CCCCC1
inactive: [1]

CC(C)(C)N(NC(=O)c1ccc(Cl)cc1)C(=O)c1ccccc1
inactive: [1]

O=c1ssc(Cl)c1Cl
active: [2] 7.48 µM | [3] 14.8 µM | [4] 5.07 µM | [5] 9.81 µM | [6] 4.24 µM | [7] 4.74 µM | [8] 5.42 µM | [9] 5.34 µM | [11] 7.3 µM | [13] 8.51 µM | [14] 3.91 µM | [15] 3.38 µM | [16] 14.8 µM | [17] 11.7 µM | [18] 9.31 µM | [19] 12.2 µM
inactive: [10] | [12]

O=[N+]([O-])c1ccccc1
inactive: [2] | [3] | [4] | [5] | [6] | [7] | [8] | [9] | [10] | [11] | [13] | [14] | [15] | [20] | [16] | [17] | [18] | [19]

CCOS(=O)(=O)OCC
inactive: [2] | [3] | [4] | [5] | [6] | [7] | [8] | [9] | [10] | [11] | [12] | [13] | [14] | [15] | [16] | [17] | [18] | [19]

O=C(O)CF
inactive: [1]

Oc1ccc(I)cc1
inactive: [1]

CC(Cl)(Cl)C(=O)O
inactive: [2] | [3] | [4] | [5] | [6] | [7] | [8] | [9] | [10] | [11] | [12] | [13] | [14] | [15] | [16] | [17] | [18] | [19]

CC(C)Nc1ccc(Nc2ccccc2)cc1
active: [2] 12.8 µM | [3] 20 µM | [4] 11 µM | [6] 9.94 µM | [7] 7.42 µM | [8] 9.88 µM | [9] 33.2 µM | [11] 14.4 µM | [12] 8.12 µM | [13] 9.07 µM | [14] 10.1 µM | [15] 6.69 µM | [16] 20 µM | [18] 20 µM
inactive: [5] | [10] | [17] | [19]

CCOP(=O)(O)C(N)=O
inactive: [1]

Nc1ccc(Sc2ccc(N)cc2)cc1
inactive: [1]

NNC(N)=S
inactive: [1]

O=S(=O)(c1ccc(O)cc1)c1ccc(O)cc1
inactive: [1]

Nc1ccc(Cl)cc1
inactive: [2] | [3] | [4] | [5] | [6] | [7] | [8] | [9] | [10] | [11] | [12] | [13] | [14] | [15] | [16] | [17] | [18] | [19]

C/C(=N\NC(=O)Nc1cc(F)cc(F)c1)c1ncccc1C(=O)O
inactive: [1]

CCOC(=O)c1ccccc1N
inactive: [1]

CCCCN(CCCC)SN(C)C(=O)Oc1cccc2c1OC(C)(C)C2
inactive: [3] | [5] | [9] | [10] | [13] | [15] | [16] | [17] | [18] | [19]
active: [2] 36.4 µM | [4] 29.5 µM | [6] 37.5 µM | [7] 20.2 µM | [8] 27.2 µM | [11] 37.1 µM | [12] 31 µM | [14] 30.4 µM

COCCOCCO
inactive: [2] | [3] | [4] | [5] | [6] | [7] | [8] | [9] | [10] | [11] | [12] | [13] | [14] | [15] | [16] | [17] | [18] | [19]

CCCCN(CC)C(=O)SCCC
inactive: [1]

Cc1ccc2c(c1N)C(=O)c1ccccc1C2=O
active: [4] 4.25 µM | [6] 13.6 µM | [13] 5.4 µM
inactive: [2] | [3] | [5] | [7] | [8] | [9] | [10] | [11] | [12] | [14] | [15] | [16] | [17] | [18] | [19]

N#Cc1ccc(O)cc1
inactive: [1]

COP(=O)(CCC(=O)NCO)OC
inactive: [2] | [3] | [4] | [5] | [7] | [8] | [9] | [10] | [11] | [12] | [13] | [14] | [15] | [20] | [17] | [18] | [19]

Cc1ccc(O)cc1C
inactive: [2] | [3] | [4] | [5] | [6] | [7] | [8] | [9] | [10] | [11] | [12] | [13] | [14] | [15] | [16] | [17] | [18] | [19]

CO/N=C(/C(=O)OC)c1ccccc1COc1ccccc1C
inactive: [1]

c1ccc(OP(Oc2ccccc2)Oc2ccccc2)cc1
inactive: [2] | [3] | [4] | [5] | [6] | [7] | [8] | [9] | [10] | [11] | [12] | [13] | [14] | [15] | [16] | [17] | [18] | [19]
